# Laboratory results reported in PMC5540273 (PLoS ONE, 2017).
# Values joined by “and” are separate entries in the source; they are usually repeats but may differ in a detail not shown here. Identical values can stand only once. Like-named read-outs stand apart in the source and are kept apart here.
# Key:
# EPHB2 = details: concentration: 1 μM, replicates: in singlicate; n = 1
# EPHB3 = details: concentration: 1 μM, replicates: in singlicate, n = 1
# EPHB4 = details: concentration: 1 μM, replicates: in singlicate, n = 1
# EPHB6 = details: concentration: 1 μM, replicates: in singlicate, n = 1
# ERBB2 = details: concentration: 1 μM, replicates: in singlicate, n = 1
# ERBB3 = details: concentration: 1 μM, replicates: in singlicate, n = 1
# ERBB4 = details: concentration: 1 μM, replicates: in singlicate, n = 1
# ERK1 = system: T1, ERK1; details: concentration: 1 μM, replicates: in singlicate; n = 1
# T1 construct: gene MAPK3
# ERK2 = system: T2, ERK2; details: concentration: 1 μM, replicates: in singlicate; n = 1
# T2 construct: gene MAPK1
# ERK3 = system: T3, ERK3; details: concentration: 1 μM, replicates: in singlicate, n = 1
# T3 construct: gene MAPK6
# ERK4 = system: T4, ERK4; details: concentration: 1 μM, replicates: in singlicate; n = 1
# T4 construct: gene MAPK4
# ERK5 = system: T5, ERK5; details: concentration: 1 μM, replicates: in singlicate; n = 1
# T5 construct: gene MAPK7
# ERK8 = system: T6, ERK8; details: concentration: 1 μM, replicates: in singlicate, n = 1
# T6 construct: gene MAPK15
# ERN1 = details: concentration: 1 μM, replicates: in singlicate; n = 1
# FAK = system: T7, FAK; details: concentration: 1 μM, replicates: in singlicate; n = 1
# T7 construct: gene PTK2
# FER = details: concentration: 1 μM, replicates: in singlicate, n = 1
# FES = details: concentration: 1 μM, replicates: in singlicate, n = 1
# FGFR1 = details: concentration: 1 μM, replicates: in singlicate; n = 1
# FGFR2 = details: concentration: 1 μM, replicates: in singlicate; n = 1
# FGFR3 = details: concentration: 1 μM, replicates: in singlicate, n = 1
# 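Also: KINOMEscan kinase panel screen.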
smiles,measurement,setting,value
COC(=O)c1c(-c2ccccc2)c2cc(Cl)ccc2c(=O)n1Cc1ccc(S(C)(=O)=O)cc1,%Inh,EPHB2,18%
same,%Inh,EPHB3,24%
same,%Inh,EPHB4,0%
same,%Inh,EPHB6,0%
same,%Inh,ERBB2,0%
same,%Inh,ERBB3,0%
same,%Inh,ERBB4,29%
same,%Inh,ERK1,0%
same,%Inh,ERK2,3%
same,%Inh,ERK3,0%
same,%Inh,ERK4,3%
same,%Inh,ERK5,13%
same,%Inh,ERK8,6%
same,%Inh,ERN1,13%
same,%Inh,FAK,4%
same,%Inh,FER,0%
same,%Inh,FES,3%
same,%Inh,FGFR1,0%
same,%Inh,FGFR2,8%
same,%Inh,FGFR3,6%
Nc1nccc2scc(-c3ccc4c(c3)CCN4C(=O)Cc3cc(F)ccc3F)c12 [GSK2587663],%Inh,EPHB2,10%
same,%Inh,EPHB3,34%
same,%Inh,EPHB4,27%
same,%Inh,EPHB6,59%
same,%Inh,ERBB2,14%
same,%Inh,ERBB3,0%
same,%Inh,ERBB4,46%
same,%Inh,ERK1,3%
same,%Inh,ERK2,0%
same,%Inh,ERK3,4%
same,%Inh,ERK4,0%
same,%Inh,ERK5,0%
same,%Inh,ERK8,14%
same,%Inh,ERN1,2%
same,%Inh,FAK,0%
same,%Inh,FER,26%
same,%Inh,FES,18%
same,%Inh,FGFR1,0%
same,%Inh,FGFR2,1%
same,%Inh,FGFR3,9%
COc1ccc(NC(=O)c2ccc(-c3cc(-c4nnc(C)o4)ccc3C)cc2)cc1 [GW595885],%Inh,EPHB2,10%
same,%Inh,EPHB3,13%
same,%Inh,EPHB4,6%
same,%Inh,EPHB6,0%
same,%Inh,ERBB2,18%
same,%Inh,ERBB3,0%
same,%Inh,ERBB4,7%
same,%Inh,ERK1,0%
same,%Inh,ERK2,0%
same,%Inh,ERK3,0%
same,%Inh,ERK4,0%
same,%Inh,ERK5,0%
same,%Inh,ERK8,0%
same,%Inh,ERN1,0%
same,%Inh,FAK,0%
same,%Inh,FER,6%
same,%Inh,FES,0%
same,%Inh,FGFR1,0%
same,%Inh,FGFR2,0%
same,%Inh,FGFR3,16%
O=C(CCO)NCCn1ccc2ncnc(Nc3ccc(Oc4cccc(C(F)(F)F)c4)c(Cl)c3)c21,%Inh,EPHB2,0%
same,%Inh,EPHB3,2%
same,%Inh,EPHB4,3%
same,%Inh,EPHB6,8%
same,%Inh,ERBB2,100%
same,%Inh,ERBB3,0%
same,%Inh,ERBB4,95.9%
same,%Inh,ERK1,0%
same,%Inh,ERK2,9%
same,%Inh,ERK3,0%
same,%Inh,ERK4,0%
same,%Inh,ERK5,5%
same,%Inh,ERK8,0%
same,%Inh,ERN1,0%
same,%Inh,FAK,0%
same,%Inh,FER,0%
same,%Inh,FES,0%
same,%Inh,FGFR1,0%
same,%Inh,FGFR2,0%
same,%Inh,FGFR3,0%
CS(=O)(=O)CCNCc1nc(-c2ccc3ncnc(Nc4ccc(OCc5cccc(F)c5)c(Cl)c4)c3c2)cs1.Cl [GW583340],%Inh,EPHB2,0%
same,%Inh,EPHB3,0%
same,%Inh,EPHB4,5%
same,%Inh,EPHB6,19%
same,%Inh,ERBB2,99.7%
same,%Inh,ERBB3,0%
same,%Inh,ERBB4,99.1%
same,%Inh,ERK1,0%
same,%Inh,ERK2,0%
same,%Inh,ERK3,12%
same,%Inh,ERK4,45%
same,%Inh,ERK5,5%
same,%Inh,ERK8,0%
same,%Inh,ERN1,10%
same,%Inh,FAK,0%
same,%Inh,FER,3%
same,%Inh,FES,0%
same,%Inh,FGFR1,0%
same,%Inh,FGFR2,0%
same,%Inh,FGFR3,0%
CN1c2ccc(-c3ccc(C(=O)NCCO)cc3)cc2-c2[nH]ncc2S1(=O)=O,%Inh,EPHB2,20%
same,%Inh,EPHB3,18%
same,%Inh,EPHB4,23%
same,%Inh,EPHB6,54%
same,%Inh,ERBB2,8%
same,%Inh,ERBB3,0%
same,%Inh,ERBB4,10%
same,%Inh,ERK1,10%
same,%Inh,ERK2,11%
same,%Inh,ERK3,5%
same,%Inh,ERK4,0%
same,%Inh,ERK5,0%
same,%Inh,ERK8,12%
same,%Inh,ERN1,1%
same,%Inh,FER,11%
same,%Inh,FES,17%
same,%Inh,FGFR1,30%
same,%Inh,FGFR2,0%
same,%Inh,FGFR3,0%
Clc1ccc(-c2cc(-c3c[nH]nc3-c3ccccn3)ccn2)cc1 [GW681251],%Inh,EPHB2,31%
same,%Inh,EPHB3,15%
same,%Inh,EPHB4,1%
same,%Inh,EPHB6,0%
same,%Inh,ERBB2,17%
same,%Inh,ERBB3,0%
same,%Inh,ERBB4,0%
same,%Inh,ERK1,0%
same,%Inh,ERK2,0%
same,%Inh,ERK3,8%
same,%Inh,ERK4,6%
same,%Inh,ERK5,0%
same,%Inh,ERK8,0%
same,%Inh,ERN1,0%
same,%Inh,FAK,0%
same,%Inh,FER,9%
same,%Inh,FES,0%
same,%Inh,FGFR1,0%
same,%Inh,FGFR2,0%
same,%Inh,FGFR3,1%
COc1ccc(-c2nc3n(c2-c2ccncc2)CCC3)cc1 [SKF-104493],%Inh,EPHB2,0%
same,%Inh,EPHB3; 1 µM,10% and 4%
same,%Inh,EPHB4; 1 µM,16% and 11%
same,%Inh,EPHB6; 1 µM,8% and 0%
same,%Inh,ERBB2; 1 µM,0% and 29%
same,%Inh,ERBB3; 1 µM,0% and 8%
same,%Inh,ERBB4; 1 µM,29% and 18%
same,%Inh,ERK1,0%
same,%Inh,ERK2,0%
same,%Inh,ERK3; 1 µM,0% and 9%
same,%Inh,ERK4,0%
same,%Inh,ERK5,0%
same,%Inh,ERK8; 1 µM,6% and 11%
same,%Inh,ERN1,0%
same,%Inh,FAK,0%
same,%Inh,FER; 1 µM,0% and 33%
same,%Inh,FES; 1 µM,10% and 0%
same,%Inh,FGFR1,0%
same,%Inh,FGFR2,0%
same,%Inh,FGFR3; 1 µM,0% and 9%
Cl.c1ccc(Cn2ncc3cc(Nc4ncnc5ccccc45)ccc32)cc1 [GW273749],%Inh,EPHB2,0%
same,%Inh,EPHB3,0%
same,%Inh,EPHB4,10%
same,%Inh,EPHB6,31%
same,%Inh,ERBB2,100%
same,%Inh,ERBB3,68%
same,%Inh,ERBB4,96.2%
same,%Inh,ERK1,0%
same,%Inh,ERK2,0%
same,%Inh,ERK3,57%
same,%Inh,ERK4,35%
same,%Inh,ERK5,0%
same,%Inh,ERK8,0%
same,%Inh,ERN1,34%
same,%Inh,FAK,0%
same,%Inh,FER,13%
same,%Inh,FES,0%
same,%Inh,FGFR1,0%
same,%Inh,FGFR2,0%
same,%Inh,FGFR3,0%
CCCc1ccc(S(=O)(=O)NC2CCN(c3ccnc(Nc4ccc(OC)cc4)n3)C2)cc1 (stereo not drawn) [GSK1379737],%Inh,EPHB2,10%
same,%Inh,EPHB3,5%
same,%Inh,EPHB4,7%
same,%Inh,EPHB6,31%
same,%Inh,ERBB2,36%
same,%Inh,ERBB3,0%
same,%Inh,ERBB4,24%
same,%Inh,ERK1,0%
same,%Inh,ERK2,0%
same,%Inh,ERK3,79%
same,%Inh,ERK4,17%
same,%Inh,ERK5,0%
same,%Inh,ERK8,0%
same,%Inh,ERN1,0%
same,%Inh,FAK,0%
same,%Inh,FER,12%
same,%Inh,FES,0%
same,%Inh,FGFR1,0%
same,%Inh,FGFR2,0%
same,%Inh,FGFR3,0%
Cl.c1ccc(Cn2ccc3cc(Nc4ncnc5ccccc45)ccc32)cc1 [GW275568],%Inh,EPHB2,6%
same,%Inh,EPHB3,4%
same,%Inh,EPHB4,18%
same,%Inh,EPHB6,33%
same,%Inh,ERBB2,100%
same,%Inh,ERBB3,29%
same,%Inh,ERBB4,88%
same,%Inh,ERK1,0%
same,%Inh,ERK2,0%
same,%Inh,ERK3,4%
same,%Inh,ERK4,46%
same,%Inh,ERK5,7%
same,%Inh,ERK8,0%
same,%Inh,ERN1,0%
same,%Inh,FAK,0%
same,%Inh,FER,17%
same,%Inh,FES,15%
same,%Inh,FGFR1,0%
same,%Inh,FGFR2,0%
same,%Inh,FGFR3,28%
